# From PMC4336329 (PLoS ONE, 2015)
# In all, about 310,000 compounds went through this assay and about 14,000 (4.5%) showed an effect of 50% or more. Effects have a minus sign here. The sample as a whole holds a higher share of strong results than the screen did.
# Biological target: human ether-à-go-go-related gene (hERG) potassium channel (human, UniProt Q12809)
# Assay: primary screen, population patch clamp on CHO cells stably expressing hERG; higher = less effect of the substance
# 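Also: peak tail current of the secondary pulse compared with the same well before compound.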
# human ether-à-go-go-related gene (hERG) potassium channel, sequence (Q12809 whole entry, looked up): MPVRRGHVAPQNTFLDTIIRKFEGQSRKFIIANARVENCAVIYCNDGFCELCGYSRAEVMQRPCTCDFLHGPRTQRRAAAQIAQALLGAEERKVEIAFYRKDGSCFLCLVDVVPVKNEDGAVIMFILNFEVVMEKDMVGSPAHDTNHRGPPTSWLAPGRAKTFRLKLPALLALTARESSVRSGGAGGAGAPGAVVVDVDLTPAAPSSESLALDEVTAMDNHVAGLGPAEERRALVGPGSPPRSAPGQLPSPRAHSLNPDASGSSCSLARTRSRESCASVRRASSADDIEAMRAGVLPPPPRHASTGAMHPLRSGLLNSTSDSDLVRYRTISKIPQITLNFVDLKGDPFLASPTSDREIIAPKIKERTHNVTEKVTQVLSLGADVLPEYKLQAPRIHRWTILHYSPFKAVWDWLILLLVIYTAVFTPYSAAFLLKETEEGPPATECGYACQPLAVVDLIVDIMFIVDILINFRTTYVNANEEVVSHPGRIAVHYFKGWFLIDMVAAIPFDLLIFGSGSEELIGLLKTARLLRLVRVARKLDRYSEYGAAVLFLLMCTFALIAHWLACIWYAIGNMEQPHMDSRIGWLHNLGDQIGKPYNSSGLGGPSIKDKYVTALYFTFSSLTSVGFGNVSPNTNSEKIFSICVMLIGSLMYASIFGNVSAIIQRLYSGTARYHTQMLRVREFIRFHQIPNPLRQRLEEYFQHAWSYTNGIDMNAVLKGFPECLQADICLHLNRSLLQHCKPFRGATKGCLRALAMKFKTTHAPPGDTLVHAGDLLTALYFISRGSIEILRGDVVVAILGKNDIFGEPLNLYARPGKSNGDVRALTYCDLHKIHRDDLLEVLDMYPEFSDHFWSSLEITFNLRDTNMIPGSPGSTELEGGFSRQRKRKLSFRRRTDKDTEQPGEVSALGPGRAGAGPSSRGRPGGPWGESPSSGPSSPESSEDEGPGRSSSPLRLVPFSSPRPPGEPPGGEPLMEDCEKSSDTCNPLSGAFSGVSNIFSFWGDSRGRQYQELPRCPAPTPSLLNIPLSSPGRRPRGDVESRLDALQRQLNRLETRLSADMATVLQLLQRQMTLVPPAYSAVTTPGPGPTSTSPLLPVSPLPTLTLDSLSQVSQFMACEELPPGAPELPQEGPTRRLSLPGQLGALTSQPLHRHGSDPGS
row,SMILES,"hERG current change (%, negative = inhibition) at 10uM"
1,O=S(=O)(NCC(c1ccco1)N1CCN(c2ccccc2F)CC1)c1ccc(F)cc1 (centres unmarked),-11.2%
2,CCOC(=O)c1ccc(Nc2cc(C)nc(C)c2C(=O)OCC)cc1.Cl,-62.6%
3,Cl.O=C(CCN1CCCCC1)Nc1cccc(Cl)c1,-35.9%
4,O=C(COC(=O)CNC(=O)c1ccc(Br)o1)Nc1ccccc1OC(F)F,-51.6%
5,Cc1ccc(S(=O)(=O)N2CCN(C(=O)CCC(=O)NC3CCCc4ccccc43)CC2)cc1 (centres unmarked),-17.3%
6,CCOC(=O)c1ccc(Nc2nc(C)cc(C)n2)cc1,16.7%
7,c1ccc(N2N=C(c3cccs3)CC2c2ccco2)cc1 (centres unmarked),2.24%
8,Cc1cccnc1NC(=O)c1ccc(Br)o1,32.6%
9,O=C(NC1CCN(c2ncccn2)CC1)c1ccccc1F,18.6%
10,CCN(C1CCS(=O)(=O)C1)S(=O)(=O)c1ccc2ccccc2c1 (centres unmarked),-10.5%
11,COc1cccc2cc(C(C)N(CCCN3CCOCC3)C(=S)Nc3cccc(C)c3)oc12 (centres unmarked),14.8%
12,c1coc(Cn2c(-c3ccco3)nc3ccccc32)c1,-10%
13,COc1cccc(NC(=O)CCNS(=O)(=O)c2cccc3nsnc23)c1,1.56%
14,Cc1coc2cc3oc(=O)c(CC(=O)N4C[C@H]5C[C@@H](C4)c4cccc(=O)n4C5)c(C)c3cc12,-41.5%
15,CCN1CCc2c(sc(NC(=O)Cc3ccccc3)c2C(=O)OC)C1.Cl,-51.5%
16,NC(=O)C1CCCN(C(=O)c2ccc3nc(Cc4cccc(Cl)c4)oc3c2)C1 (centres unmarked),-11.5%
17,CN(C)CCCN(C(=O)c1ccc(N2C(=O)CCC2=O)cc1)c1nc2c(F)cccc2s1.Cl,-0.103%
18,O=C(CSc1ccccc1)NCC1(N2CCOCC2)CCCCC1,-19%
19,O=C(Cc1ccccc1)NCC(=O)Nc1ccccc1Br,16.8%
20,O=C(c1ccco1)N1CCN(c2ncnc3c2oc2ccccc23)CC1,-55.4%
21,CCOc1ccc(C(=O)NC(C(=O)NCCc2ccc(S(N)(=O)=O)cc2)C(C)C)cc1 (centres unmarked),13.4%
22,O=C(Nc1ccc(F)cc1F)N1CCCN(c2ccc(C(F)(F)F)cn2)CC1,-12.4%
23,COc1cc(NC(=O)CN(c2cc(C)cc(C)c2)S(=O)(=O)c2c(C)[nH]c(=O)[nH]c2=O)cc(OC)c1,-27.8%

row,SMILES,"hERG current change (%, negative = inhibition) at 10uM"
1,CN1/C(=C/c2cccc[n+]2CCO)Sc2ccccc21.[I-],12.4%
2,Cl.O=C(COc1ccccc1Cc1ccccc1)NCCCN1CCOCC1,-32.1%
3,Cc1cc(C)c2sc(N(CCCN(C)C)C(=O)c3ccc(S(=O)(=O)N4CCCc5ccccc54)cc3)nc2c1.Cl,0.702%
4,COc1ccc(OCCOCCN2CCN(C)CC2)cc1.O=C(O)C(=O)O,-6.29%
5,CCn1c(SCC(=O)N/N=C/C=C\c2ccco2)nc2ccccc21,-9.42%
6,COc1nc(NC2CCCCC2)nc(N2CCCCCC2)n1,4.84%
7,O=C(CCC1CCCCC1)NCCN1C2=NC[C@@H](Cc3ccccc3)N2C[C@H]1Cc1ccc(O)cc1,-69.3%
8,COc1ccc(CN2CCN(C(=O)CCC(=O)Nc3nnc(C4CCCCC4)s3)CC2)cc1F,-50.2%
9,COc1ccc(OCCN(C)Cc2ccccc2)cc1,-41.9%
10,CSc1ccc(CN2CCN(Cc3ccccc3)C(CCO)C2)cc1 (centres unmarked),-56.8%
11,CN1C(C(=O)NCc2cccc(Br)c2)CC2Cn3c(nc4ccccc43)C21 (centres unmarked),-67.7%
12,CCC1(c2ccccc2)NC(=O)N(CC(=O)Nc2ccccc2C(=O)NC2CC2)C1=O (centres unmarked),-7.31%
13,Cc1cccc(N(Cc2cc3ccc(C)cc3[nH]c2=O)C(=O)c2ccco2)c1,-8.8%
14,Cc1cccc(C)c1OC(=O)Cc1ccccc1[N+](=O)[O-],-4.62%
15,N=c1c2c3c(sc2ncn1Cc1ccccc1)CCCC3,-49.7%
16,Cc1ccc(OC(C)C(=O)N2CC(=O)Nc3ccccc32)c(C)c1 (centres unmarked),2.56%
17,Brc1ccc(-c2cn3c(n2)CCc2ccc4cccnc4c2-3)cc1,12.5%
18,Cc1ccc(N2CCN(CC(O)COc3cccc(C)c3)CC2)cc1 (centres unmarked),-55.1%
19,CCN(CC)S(=O)(=O)c1cc(NC(=O)CSc2nc3c(cc2C#N)C(=O)CC(C)(C)C3)ccc1C,4.51%
20,Cc1ccc2c(c1)C1CN(C)CCC1N2C(=O)COc1ccc(N(C)C(=O)c2ccccc2)cc1 (centres unmarked),-11.6%
21,Cc1cccc(N2CCN(C(=O)c3cc(S(=O)(=O)N4CCCC4)cn3C)CC2)c1C,-38%
22,CC(OC(=O)Cc1c[nH]c2ccccc12)C(=O)Nc1ccccc1F (centres unmarked),-11.7%
23,COc1ccc(OC)c(NC(=O)CS(=O)(=O)Cc2nc(-c3ccccc3C)oc2C)c1,7.66%

row,SMILES,"hERG current change (%, negative = inhibition) at 10uM"
1,CCOc1ccc2ccccc2c1CNCCc1ccc(S(N)(=O)=O)cc1.Cl,-73.1%
2,O=C(NCCc1cccc(C(F)(F)F)c1)C1CCC(=O)N(Cc2ccc(Cl)cc2)C1 (centres unmarked),-59%
3,O=C(CN1CCN(Cc2ccc(F)cc2)CC1)Nc1ccccc1F,-35.2%
4,Oc1c(Br)cc(C2N=C(c3ccccc3Cl)NO2)cc1Br (centres unmarked),-2.5%
5,COCCCNC(=O)Cn1nc(-c2ccccc2OC)ccc1=O,18%
6,COc1ccc(S(=O)(=O)N(CC(=O)NC2CC3CCC2C3)c2ccccc2OC)cc1 (centres unmarked),-25%
7,N/C(=N\OC(=O)N1CCOCC1)c1ccc(Br)cc1,17.6%
8,COC(=O)C1=C(C)N(Cc2ccccc2)C(=NCc2ccccc2)N[C@H]1c1cccc(F)c1,-11.5%
9,COc1ccc(/C=C(/NC(=O)c2ccc([N+](=O)[O-])cc2)C(=O)NCCCN(C)C)cc1,-93.4%
10,CCOC(=O)N1CCN(C(=O)CSc2nc3c([nH]c4ccccc43)c(=O)n2CC)CC1,-13.8%
11,COc1ccccc1OCCCCN1CCN(C(c2ccccc2)c2ccccc2)CC1.O=C(O)C(=O)O,-73%
12,NC1=NC(=O)/C(=C\c2cccs2)S1,8.6%
13,Cc1ccc(S(=O)(=O)N2CCN(CC(=O)N/N=C\c3cccnc3)CC2)cc1,0.297%
14,CCNCc1nc2cc(Cl)ccc2c(=O)[nH]1.Cl,4.64%
15,Cc1nc(CCNC(=O)c2cc(COc3ccc(F)cc3Cl)on2)sc1C,-22.4%
16,O=C(Nc1cccc(F)c1)C1CCN(C(=O)c2ccccc2Cl)CC1,-8.66%
17,O=C(CSCc1ccccc1Br)N/N=C/c1ccc(OCC(=O)N2CCCCC2)cc1,-15.9%
18,CCc1ccc(C2=NN(CCC(=O)N3CCC4(CC3)OCCO4)C(=O)CC2)cc1,-10.3%
19,CCc1nc(NCCN2CCOCC2)c(C#N)c2c1CCCC2,-37.2%
20,O=C(c1ccc(F)cc1)N1CCN(S(=O)(=O)c2ccc(Br)cc2)CC1,-5.63%
21,COc1ccccc1C1(CCNS(=O)(=O)c2ccc(C)cc2)CCOC(C(C)C)C1 (centres unmarked),4.49%
22,CCCNC(=O)c1onc(CSc2ccc(Cl)cc2)c1C(=O)NCC1CC1,-8.67%
23,CC(=O)N1c2ccc(S(=O)(=O)N3CCC(C(=O)NCc4ccc(N(C)C)cc4)CC3)cc2CC1C (centres unmarked),18.8%

row,SMILES,"hERG current change (%, negative = inhibition) at 10uM"
1,COc1ccc(Cn2ccnc2)cc1[N+](=O)[O-],-0.186%
2,COc1ccc(N(CC(=O)N2CCN(Cc3ccccc3)CC2)S(C)(=O)=O)cc1,-3%
3,CCS(=O)(=O)N1CCCC(C(=O)c2ccc(OC)cc2C)C1 (centres unmarked),28.9%
4,Cc1ccccc1N1CCN(S(=O)(=O)c2ccccc2)CC1,0.732%
5,CCOc1ccc(C2c3[nH]c4ccccc4c3CCN2Cc2cccn2-c2ncccn2)cc1 (centres unmarked),-53.3%
6,COc1cc(Cl)c(C)cc1NC(=O)CSc1cc(Cl)ccc1Cl,7.31%
7,CCOC(=O)CCNC(C)C1COc2ccccc2O1.O=C(O)C(=O)O (centres unmarked),1.93%
8,COc1ccc(OC)c(C2=NOC(C(=O)NCc3cccnc3)C2)c1 (centres unmarked),-62%
9,Cc1cc(=O)oc2cc(OCC(=O)N3CCN(C(=O)c4ccco4)CC3)ccc12.Cl,-32.6%
10,COc1ccc(-c2nc3c4ccccc4ccn3c2CN2CCCCC2)cc1OC.Cl,0.736%
11,CCc1cc(=O)oc2cc(C)c3c(C)coc3c12,16.3%
12,Cc1ccc(Cl)cc1N1CCN(CC(O)COC(C)C)CC1.Cl (centres unmarked),-63.7%
13,COc1cc(OC)c(NC(=O)CN(C)S(=O)(=O)c2ccc3[nH]c(=O)oc3c2)cc1Cl,3.44%
14,COc1ccc(Cl)cc1C(=O)OCC(=O)NCCNC(=O)COC(=O)c1cc(Cl)ccc1OC,-71.6%
15,Cc1ccccc1CN1CCc2cc([N+](=O)[O-])ccc21,19.1%
16,OC(COc1ccc2cc(Br)ccc2c1)CN1CCCC1 (centres unmarked),-70.2%
17,CCN1CCCC(CO)(Cc2ccccc2)C1 (centres unmarked),13.3%
18,CC[n+]1c(/C=C/Nc2ccccc2)oc2ccccc21.[I-],-70.4%
19,O=C(CNC(=O)c1ccccc1F)N/N=C/c1cc(Br)ccc1OCc1ccccc1,-3.96%
20,COc1ccc(N/C(N)=N/c2nc(CSc3ccc(Cl)cc3)cc(=O)[nH]2)cc1,17.5%
21,CCn1ncc(CN2CCCC(C(=O)c3cccc(OC(C)C)c3)C2)c1C (centres unmarked),-19.8%
22,CC(=O)O[C@H]1CC[C@H]2[C@@H]3CCc4cc(O)ccc4[C@H]3CC[C@]12C,-5.79%
23,Cc1cccc(C)c1OCc1cc(C(=O)N2CCCCCCC2)no1,-0.442%
